Drawing on PubChem BioAssay (NCATS), this text covers activation for 40 compounds.

Where “and” joins values, the source holds several entries; their conditions need not be identical. Identical values can stand only once. Results filed as inconclusive are left out. Calls of active or inactive are those of the source. Calls follow the shape of the dose curve; as a rule, active = well fitted activation curve with a large enough effect in the signal ratio; inconclusive = small, poorly fitted or top-dose-only effect, or a change in a side signal; inactive = flat fitted curve, though single readings scatter; the % refers to the signal ratio.

This experiment in a line: qHTS assay for small molecule activators of the nuclear factor-kappa B (NF-kB) signaling pathway (AID 651749). Also: series mostly up to about 77 µM; % of control where 0% means no effect. To be noted: NF-kB-bla ME-180 cells, beta-lactamase FRET ratio, 16 h; activation: stronger effect = higher value. An excerpt: National Center for Advancing Translational Sciences [NCATS] NIH Chemical Genomics Center [NCGC] U.S. Environmental Protection Agency [EPA] National Institutes of Environmental Health Sciences [NIEHS] National Toxicology Program [NTP] Assay Overview: Transcription factors and their stimulated target gene expression play pivotal roles across many cellular processes including responses to environmental stimuli. Proper regulation of associated pathways is critical to maintain cell health and function. Constitutive activation of transcription factor pathways has been implicated in tumors as it may block cellular functions such as apoptosis and lead to invasion and metastasis. One important transcription factor that stimulates gene expression in response to cytokines, UV radiation, and other stimuli is nuclear factor-kappa B (NF-kB). To measure activation of the NF-kB pathway, the NF-kB-bla ME-180 cell line stably expressed beta-lactamase reporter gene under the regulation of a NF-kB response element was obtained from Invitrogen. This assay allows measurement of the NF-kB pathway activity induced by compounds in a ME-180 cell line. This system quantitates NF-kB activity using a FRET-based assay system where beta-lactamase expression disrupts FRET, allowing for fluorescent measurement of activity.
Assay Protocol Summary: For toxicology screening, 2,000 cells in 5 uL/well were dispensed into black, clear-bottom 1536-well plates using a Multidrop Combi (Thermo Scientific) dispenser. Following transfer of 23 nL compound or DMSO vehicle by a pin tool, the plates were incubated 16 hr at 37C and 5% CO2.
(qHTS replaces the single test concentration by a dilution series.)
For the compound `CCOC(=O)Nc1cccc(OC(=O)Nc2ccccc2)c1`, the activation was 0.127% (inactive).

With `CN1COCN(Cc2cnc(Cl)s2)/C1=N\[N+](=O)[O-]`, the activation is 0.219% (inactive).

For the compound `CCOC(=O)C(Cl)Cc1cc(-n2nc(C)n(C(F)F)c2=O)c(F)cc1Cl` (stereo not given), the activation is -0.796% (inactive). Take `CS(=O)(=O)c1cc(C(F)(F)F)ccc1C(=O)c1cnoc1C1CC1`: the activation is 0.439% (inactive). In the case of `COP(=S)(OC)Oc1c(Cl)cc(C)cc1Cl`, the activation was -0.0055% (inactive). Consider `C=C(C)C(=O)OCC(CC)CCCC` (stereo not given), for which the activation was -0.248% (inactive).

`CCOP(=S)(OCC)Oc1cnc2ccccc2n1`: the activation was -0.487% (inactive).

As for `Nc1ccccc1C(=O)OCCc1ccccc1`, the activation is 0.217% (inactive). Consider `C1=Cc2cccc3cccc1c23`, for which the activation was 0.838% (inactive). As to `Brc1c(Br)c(Br)c(Br)c(Br)c1Br`, the activation was -0.808% (inactive). For `CC(C)(C)OOC(C)(C)c1ccc(C(C)(C)OOC(C)(C)C)cc1`, the activation was 0.854% (inactive). With `CC(C)(c1ccccc1)c1cc(-n2nc3ccccc3n2)c(O)c(C(C)(C)c2ccccc2)c1`, the activation is 0.903% (inactive). For the compound `CC(C)N(C(=O)SCC(Cl)=C(Cl)Cl)C(C)C`, the activation was -1.22% (inactive). On to `COc1ccc(-c2ccccc2)cc1NNC(=O)OC(C)C`, for which the activation was -0.684% (inactive).

Regarding `O=C(O)COc1ccc(Cl)cc1`, the activation was -0.213% (inactive). With `CNc1cnn(-c2cccc(C(F)(F)F)c2)c(=O)c1Cl`, the activation is -1.53% (inactive). Turning to `C#CCN1C(=O)COc2cc(F)c(N3C(=O)C4=C(CCCC4)C3=O)cc21`, the activation was -1.45% (inactive). For `COP(=O)(OC)SCn1c(=O)oc2cc(Cl)cnc21`, the activation is -1.51% (inactive). Regarding `CCOc1nc(C(Cl)(Cl)Cl)ns1`, the activation is 0.185% (inactive). For the compound `CCCSC(=O)N(CCC)CCC`, the activation is 0.695% (inactive). Regarding `CCOP(=O)(OCC)SCS(=O)(=O)C(C)(C)C`, the activation was -0.0868% (inactive). With `Brc1ccc(Oc2ccccc2)cc1`, the activation was -2.79% (inactive). Take `CC(C)C1(C)N=C(c2nc3ccccc3cc2C(=O)O)NC1=O` (stereo not given): the activation is -0.622% (inactive).

Regarding `CC1(C(=O)Nc2ccc(O)c(Cl)c2Cl)CCCCC1`, the activation was 0.744% (inactive). Turning to `CCSC(=O)N(CC)C1CCCCC1`, the activation was 1.91% (inactive). For the compound `FC(F)(F)c1ccc(Cl)cc1`, the activation was 0.334% (inactive) and 1.17% (inactive). As for `CC1(C)CON(Cc2ccccc2Cl)C1=O`, the activation was 0.414% (inactive).

On to `CCC[CH2][Sn]1([CH2]CCC)[O]C(=O)C=CC(=O)[O]1`, for which the activation was -3.15% (inactive). For the compound `Clc1ccc([C@]2(Cn3cncn3)C[C@@H](Br)CO2)c(Cl)c1`, the activation was -2.1% (inactive) and -2.03% (inactive).

Take `CC1=C(C(=O)Nc2ccccc2)S(=O)(=O)CCO1`: the activation was -0.594% (inactive). Take `CCCCCCCCCCCCCCC(Br)C(=O)O` (stereo not given): the activation is 5.98% (inactive).

For the compound `C[N+]1(C)CCCCC1`, the activation is 0.391% (inactive). `CCOP(=S)(OCC)Oc1ncn(-c2ccccc2)n1`: the activation was 2.03% (inactive). With `CCOC1Oc2ccc(OS(C)(=O)=O)cc2C1(C)C` (stereo not given), the activation is 0.657% (inactive). Regarding `O=[As](O)(O)O`, the activation is -0.92% (inactive).

Turning to `CCOP(=O)(NC(C)C)Oc1ccc(S(C)=O)c(C)c1` (stereo not given), the activation was 0.567% (inactive). As for `[CH3][Sn]([CH3])([Cl])[Cl]`, the activation is 0.645% (inactive). Regarding `CCOP(=S)(OCC)SCn1nnc2ccccc2c1=O`, the activation is -3.08% (inactive). In the case of `COc1ccc(/C(=C/C(=O)N2CCOCC2)c2ccc(Cl)cc2)cc1OC`, the activation was -1.84% (inactive). The figure for `C=CCC1=C(C)[C@@H](OC(=O)[C@@H]2[C@@H](C=C(C)C)C2(C)C)CC1=O` is -0.0415% (inactive).
